The record followed here is PubChem BioAssay (NCI).

The panel holds about 83,000 compounds, 20% with a hit somewhere; the sample as a whole holds those more often.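 Cell lines were cultured in 96-well plates, exposed to a single compound concentration, and assessed for percent growth 48 hours later.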 Values without a mark were called inactive. The source made the active and inactive calls. How the source made its calls: active means growth percent below 10; inactive means the rest.

Some test systems named below: SR leukemia; RPMI-8226 leukemia; OVCAR-5 ovarian; OVCAR-4 ovarian; SK-OV-3 ovarian; IGROV1 ovarian; HS 578T breast; NCI/ADR-RES ovarian; T-47D breast; BT-549 breast; MDA-MB-435 melanoma; SW-620 colon; MCF7 breast; HCT-116 colon; HCC-2998 colon; KM12 colon; OVCAR-8 ovarian; OVCAR-3 ovarian.
Common to all, as to test: NCI-60 one-dose screen, 48 h (100 = growth as untreated, 0 = no growth, -100 = all killed)
Common to all, as to conditions: 10 µM unless noted

For the compound `COC(=O)c1[nH]nc2c1C1(C(=O)c3cccc4cccc1c34)C(C#N)=C(N)O2` (centres undefined), the growth with SR leukemia was 115%; in the assay with RPMI-8226 leukemia, 104%; with OVCAR-5 ovarian, 101%; in the assay on OVCAR-4 ovarian it was 97.5%; in the assay with SK-OV-3 ovarian, 85.3%; with IGROV1 ovarian, 95.5%. Further, the growth in the assay on HS 578T breast was 86.8%; with NCI/ADR-RES ovarian it was 106%; in the assay on T-47D breast it was 104%; in the assay with BT-549 breast it was 124%; in the assay with MDA-MB-435 melanoma it was 106%; in the assay with SW-620 colon it was 100%. Moreover, the growth is 84.3% in the assay on MCF7 breast, 101% in the assay with HCT-116 colon, 106% in the assay on HCC-2998 colon and 97.8% with KM12 colon.
As to `C#CCC#CCN1CCC[C@H]1C(=O)NCC(=O)OC`, the growth in the assay with SR leukemia was 118%; in the assay with OVCAR-8 ovarian it was 99.1%; in the assay with OVCAR-5 ovarian, 107%; with OVCAR-4 ovarian, 97.3%; in the assay with SK-OV-3 ovarian, 101%; in the assay on IGROV1 ovarian it was 104%. The growth in the assay on OVCAR-3 ovarian is 114%; with HS 578T breast, 117%; with NCI/ADR-RES ovarian it was 96%; with T-47D breast it was 94.8%; in the assay on BT-549 breast it was -91.5% (active); in the assay on MDA-MB-435 melanoma, 105%. In addition, the growth is 113% in the assay on SW-620 colon; 99.4% in the assay on MCF7 breast; 104% with HCT-116 colon; 106% with HCC-2998 colon; 103% with KM12 colon.
Regarding `CC1(C)[C@@H](O)CC[C@]2(C)[C@H]3CC[C@@H]4[C@H]5[C@H](C(=O)/C=C\c6ccccn6)CC[C@]5(O)CC[C@@]4(C)[C@]3(C)CC[C@@H]12`, the growth in the assay with SR leukemia was -17.6% (active); in the assay on OVCAR-8 ovarian, 39.5%; with OVCAR-5 ovarian it was 48.4%; in the assay with OVCAR-4 ovarian it was 32.9%; in the assay with SK-OV-3 ovarian, 89.8%; in the assay with IGROV1 ovarian, 34.5%. Moreover, the growth in the assay with OVCAR-3 ovarian is 25.4%; in the assay with HS 578T breast, 39.2%; in the assay with NCI/ADR-RES ovarian, 26.4%; in the assay with T-47D breast it was 59%; with BT-549 breast, 36%; in the assay on MDA-MB-435 melanoma it was 27.4%. The growth is 18.5% in the assay with SW-620 colon; 31.8% in the assay on MCF7 breast; 2.84% (active) in the assay on HCT-116 colon; 52% in the assay on HCC-2998 colon; 30.7% in the assay with KM12 colon.
As for `Cc1ccc(CSc2nc(-c3ccc(Cl)cc3)c(C#N)c(N3CCNCC3)n2)cc1`, the growth was -10.6% (active) with SR leukemia; 92% in the assay with OVCAR-8 ovarian; 99.7% in the assay with OVCAR-5 ovarian; 89.3% in the assay with OVCAR-4 ovarian; 117% with SK-OV-3 ovarian; 66.8% in the assay on IGROV1 ovarian. For the same compound, the growth was 82.9% in the assay with OVCAR-3 ovarian; 80.1% with HS 578T breast; 94.5% with NCI/ADR-RES ovarian; 88.8% in the assay with T-47D breast; 91% in the assay with BT-549 breast; 81.2% with MDA-MB-435 melanoma. Also, the growth is 83% with SW-620 colon; 58.5% in the assay on MCF7 breast; 66.9% in the assay with HCT-116 colon; 87.2% in the assay on HCC-2998 colon; 84.7% in the assay with KM12 colon.
For `COc1cc(-c2nnc(SCc3ccc(O)c4ncccc34)n2-c2ccccc2)cc(OC)c1OC`, the growth is 15.5% with SR leukemia; 3.25% (active) in the assay with RPMI-8226 leukemia; 33.2% in the assay with OVCAR-5 ovarian; 6.79% (active) in the assay with OVCAR-4 ovarian; 1.71% (active) in the assay with SK-OV-3 ovarian; 8.92% (active) with IGROV1 ovarian. The growth in the assay on OVCAR-3 ovarian is 6.44% (active); with HS 578T breast, 20.3%; in the assay on NCI/ADR-RES ovarian, 0.665% (active); in the assay with T-47D breast it was -0.917% (active); with BT-549 breast, 12.8%; with MDA-MB-435 melanoma, 10.8%. Besides, the growth in the assay on SW-620 colon was 10.3%; in the assay with MCF7 breast it was 2.01% (active); with HCT-116 colon, 5.72% (active); in the assay on HCC-2998 colon, 22.1%; with KM12 colon it was 14%.
As for `O=C(O)c1ccc(-n2cc(CNc3cc(F)c(F)c(F)c3)c(-c3ccc(F)cc3)n2)cc1`, the growth in the assay with SR leukemia was 78.1%; with OVCAR-8 ovarian, 83.9%; with OVCAR-5 ovarian, 108%; in the assay with OVCAR-4 ovarian, 95.5%; with SK-OV-3 ovarian, 116%; in the assay with IGROV1 ovarian, 91.9%. Further, the growth with OVCAR-3 ovarian is 96.3%; in the assay with HS 578T breast, 97.5%; in the assay with NCI/ADR-RES ovarian, 97.8%; in the assay on T-47D breast it was 85.5%; with BT-549 breast, 107%; with MDA-MB-435 melanoma, 96.1%. In addition, the growth was 103% in the assay on SW-620 colon; 58.3% with MCF7 breast; 88.5% in the assay with HCT-116 colon; 102% in the assay with HCC-2998 colon; 92.9% in the assay on KM12 colon.
In the case of `CCCSc1nc(Nc2ccc(/C(C)=N\NC(N)=S)cc2)c(C#N)c(-c2ccccc2)n1`, the growth in the assay on SR leukemia was 57.1%; with RPMI-8226 leukemia, 67.5%; with OVCAR-5 ovarian, 85.5%; with OVCAR-4 ovarian, 58.7%; with SK-OV-3 ovarian it was 125%; with IGROV1 ovarian, 86.9%. Also, the growth with OVCAR-3 ovarian is 31.4%; with HS 578T breast, 62.5%; with T-47D breast, 63.4%; in the assay with BT-549 breast it was 88.5%; in the assay with MDA-MB-435 melanoma, 87.5%; with SW-620 colon it was 84.1%. In addition, the growth is 47.9% in the assay with MCF7 breast, 49% with HCT-116 colon, 89.5% in the assay on HCC-2998 colon and 54.9% in the assay on KM12 colon.
`COc1cc(-c2nn(C(C)(C)C)cc2-c2ccnc(NCCCNS(=O)(=O)c3cccc(F)c3)n2)ccc1Cl`: the growth was 50.6% in the assay on SR leukemia; 51.8% with RPMI-8226 leukemia; 80.5% in the assay with OVCAR-5 ovarian; 45.8% with OVCAR-4 ovarian; 102% in the assay with SK-OV-3 ovarian; 48.9% in the assay on IGROV1 ovarian. The growth in the assay with HS 578T breast was 80.3%; in the assay with NCI/ADR-RES ovarian, 74.5%; in the assay on T-47D breast it was 69.5%; in the assay with MDA-MB-435 melanoma it was 77.9%; in the assay on SW-620 colon, 89.7%; with MCF7 breast it was 71.3%. The growth in the assay on HCT-116 colon was 52.4%; in the assay with HCC-2998 colon, 103%; in the assay with KM12 colon, 80.3%.
With `CCOC(=O)C(=O)/C(=C\c1ccc(Cl)cc1)C(=O)N1C(=S)NC(=O)C1CC(C)C` (centres undefined), the growth was 105% in the assay on SR leukemia; 103% in the assay on OVCAR-8 ovarian; 98.6% in the assay on OVCAR-5 ovarian; 98.2% with OVCAR-4 ovarian; 108% in the assay on SK-OV-3 ovarian; 95.2% in the assay with IGROV1 ovarian. The growth in the assay on OVCAR-3 ovarian is 111%; with HS 578T breast, 106%; in the assay on NCI/ADR-RES ovarian, 101%; in the assay on T-47D breast, 98.2%; with BT-549 breast, 108%; in the assay with MDA-MB-435 melanoma, 98.6%. For the same compound, the growth was 104% in the assay on SW-620 colon; 92% in the assay with MCF7 breast; 99.3% with HCT-116 colon; 101% in the assay with HCC-2998 colon; 98.8% in the assay on KM12 colon.
